Measurements: PubChem BioAssay (NCI)
This is part of a sample that, as a whole, favours compounds with a hit. Of some 83,000 tested, about 20% had one in any assay.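 Cell lines were cultured in 96-well plates, exposed to a single compound concentration, and assessed for percent growth 48 hours later.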 Values without a mark were called inactive. Activity calls are given as the source filed them. How the source made its calls: active means growth percent below 10; inactive means the rest.

Key:
Assay in all cases: NCI-60 one-dose screen, 48 h (100 = growth as untreated, 0 = no growth, -100 = all killed)
Conditions in all cases: 10 µM unless noted
NCI-H226 lung = system: NCI-H226 lung
NCI-H322M lung = system: NCI-H322M lung
HOP-62 NSCLC = system: HOP-62 NSCLC
NCI-H460 lung = system: NCI-H460 lung
NCI-H522 lung = system: NCI-H522 lung
A549/ATCC NSCLC = system: A549/ATCC NSCLC
786-0 renal = system: 786-0 renal
COLO 205 colon = system: COLO 205 colon
DU-145 prostate = system: DU-145 prostate
K-562 leukemia = system: K-562 leukemia
MALME-3M melanoma = system: MALME-3M melanoma
MDA-MB-231 breast = system: MDA-MB-231 breast
RXF 393 renal = system: RXF 393 renal
SF-268 CNS = system: SF-268 CNS
SF-295 CNS = system: SF-295 CNS
SF-539 CNS = system: SF-539 CNS
UACC-257 melanoma = system: UACC-257 melanoma
M14 melanoma = system: M14 melanoma
HOP-92 NSCLC = system: HOP-92 NSCLC

| SMILES | growth (NCI-H226 lung) | growth (NCI-H322M lung) | growth (HOP-62 NSCLC) | growth (NCI-H460 lung) | growth (NCI-H522 lung) | growth (A549/ATCC NSCLC) | growth (786-0 renal) | growth (COLO 205 colon) | growth (DU-145 prostate) | growth (K-562 leukemia) | growth (MALME-3M melanoma) | growth (MDA-MB-231 breast) | growth (RXF 393 renal) | growth (SF-268 CNS) | growth (SF-295 CNS) | growth (SF-539 CNS) | growth (UACC-257 melanoma) | growth (M14 melanoma) | growth (HOP-92 NSCLC) |
| --- | --- | --- | --- | --- | --- | --- | --- | --- | --- | --- | --- | --- | --- | --- | --- | --- | --- | --- | --- |
| NC(=S)Nc1cccc(NC(N)=S)c1 | 98.1% | 88.3% | 119% | 110% | 97.2% | 93.9% | 108% | 137% | 101% | 9.26% (active) | 84.3% | 89.7% | 104% | 90.9% | 90.2% | 100% | 98.1% | 125% |  |
| Cn1cc(-c2cc3nc(-c4c[nH]c5ccc(Br)cc45)cc(N)n3n2)c2ccccc21 | -35% (active) | -48.8% (active) | -74.4% (active) | -52.9% (active) | -68.9% (active) | -71.7% (active) | -89.6% (active) | -83.5% (active) | -85.7% (active) | 0.783% (active) | -73.4% (active) | -63.2% (active) | -89.4% (active) | -32.7% (active) | -81.8% (active) | -89.7% (active) | -84.6% (active) | -85.5% (active) | -73.6% (active) |
| c1ccc(-c2csc(Nc3cccc(Nc4nc(-c5ccccc5)cs4)c3)n2)cc1 | 66.2% | 58.1% | 73% | 26.9% | 11.4% | 44.2% | 50.4% | 83.5% | 58.9% | 26.6% | 52.8% | 48% | 63.8% | 40.6% | 37.6% | 57.7% | 46.1% | 47.8% | 43.7% |
| CC(=O)OCC1OC(OC2C(COC(C)=O)OC(n3cc(COc4ccc5ccc(=O)oc5c4)nn3)C(OC(C)=O)C2OC(C)=O)C(OC(C)=O)C(OC(C)=O)C1OC(C)=O (stereo unspecified) | 101% | 103% | 103% | 108% | 71.3% | 112% | 96.4% | 116% | 108% | 92.1% | 101% | 101% | 90.5% | 91.8% | 113% | 100% | 112% | 107% | 94.4% |
| O=[N+]([O-])c1ccc(/C=C/c2nc3ccccc3n3c(=S)[nH]nc23)cc1 | 65.3% | 84.1% | 80.2% | 78% | 63.6% | 77% | 102% | 104% | 88% | 70.5% | 101% | 85.9% | 78.7% | 80.1% | 125% | 98.4% | 94.8% | 84.4% | 68.2% |
| Cc1ccc(-c2nc(C#N)c(S(=O)(=O)N3CCN(S(=O)(=O)c4ccccc4)CC3)o2)cc1 | 69.2% | 77.9% | 87.7% | 32.6% | -87.8% (active) | 57.9% | -87.1% (active) | -62.1% (active) | 28.8% | -28.1% (active) | -77.4% (active) | 31.4% | -89.2% (active) | 56.5% | 149% | -43.4% (active) | 44.7% | -21.3% (active) | -20.4% (active) |
| COc1ccc(/C=C/c2nc3ccccc3nc2Nc2cccc(C)c2)cc1 | 93.1% | 105% | 92.7% | 101% | 83% | 106% | 97.4% | 105% | 108% | 84.2% | 115% | 88.5% | 109% | 96.8% | 127% | 103% | 112% | 99.6% | 99.3% |
| Nc1nc(C(F)(F)F)cs1 | 98.9% | 104% | 101% | 107% | 98.3% | 103% | 98.4% | 114% | 109% | 99.9% | 103% | 117% | 112% | 99.3% | 103% | 106% | 104% | 108% | 107% |
| CCN(CC)c1ccc(/C=N/Nc2nc(-c3ccc(C)cc3)cs2)c(O)c1 | 63.7% | 98.1% | 109% | 111% | 65.2% | 92.2% | 96.2% | 110% | 97.6% | 62.1% | 105% | 99.6% | 87.1% | 105% | 93.6% | 106% | 95.2% | 99.7% | 108% |
| Cn1cc(-c2cc(N)n3nc(-c4cn(C)c5ccccc45)cc3n2)c2cc(Br)ccc21 | 2.38% (active) | 7.11% (active) | -45.2% (active) | -24.2% (active) | -62.7% (active) | 4.06% (active) | -85% (active) | -79.1% (active) | 27.7% | 0.853% (active) | -72.9% (active) | -41.2% (active) | -70.1% (active) | -47.3% (active) | -53.4% (active) | -72.3% (active) | -71% (active) | -74.4% (active) | -59% (active) |
| C#CCOc1cc(N(CC)CC)ccc1C(C(=O)NC(C)(C)C)N(C(=O)C1CCc2cc(F)ccc2O1)c1ccccc1Br (stereo unspecified) | 63.8% | 86.3% | 73.3% | 52.3% | 47.6% | 54.2% | 59.4% | 46.9% | 74% | 31.3% | 77.4% | 63% | 81.6% | 62.1% | 62.8% | 72.5% | 60% | 55.5% | 56.4% |
| N#Cc1ccc(/C=N/NC(=O)c2[nH]c3ccc(Br)cc3c2-c2ccccc2)o1 | 22.9% | 41.3% | 16.6% | 1.47% (active) | -36.4% (active) | 12.7% | -1.06% (active) | -25.2% (active) | 8.4% (active) | 2.28% (active) | 22% |  | -2.8% (active) | 17.7% | 16% | -16.8% (active) | 13.6% | 12.1% | -2.77% (active) |
